Source: ChEMBL document CHEMBL4513216, “Probing the Open Global Health Chemical Diversity Library for Multistage-Active Starting Points for Next-Generation Antimalarials” (ACS Infect Dis, 2020)
Among all 69,000 compounds or so, about 8,600 (12%) showed an effect of 50% or more. What follows is part of a selection rich in strong results, with near analogues and random picks from the rest.

These compounds were tested on Plasmodium berghei (assay: Screen against P. berghei liver stage (PbLuc), transformed with Luciferase, at 10uM). Conditions: tested at 10 uM.
Format: functional, HepG2

SMILES	INHIBITION
COCCn1ccc2c(C(=O)NC(C)C)cccc21	1.8%
O=C(CCSc1ccccc1F)NCc1cccnc1	-0.514%
C=c1cc(C)oc1=C1NC(c2c(C)ncc3c2CCNC3)=NO1	49%
COCCOc1ccc(NC(=O)C2CC(=O)N(CC3CC3)C2)cn1 (configuration not stated)	4.71%
O=C(NCc1ccccc1Cn1cncn1)C1CCC1	11.4%
CC(Sc1nncn1C)C(=O)NCCCOc1ccc(F)cc1 (configuration not stated)	51.7%
COC(C)c1cccc(NCc2ccsc2)c1 (configuration not stated)	32.8%
CCOC(=O)Cc1cs/c(=N/C(=O)COc2cnc(C)cc2O)[nH]1	-1.45%
FC(F)Oc1ccc(CNCc2cc(Br)c3c(c2)OCO3)cc1	80.8%
O=C(CCn1cncn1)NCC(c1ccco1)N1CCCCC1 (configuration not stated)	3.73%
CC(=O)Nc1nc(C(=O)N2CCCC(c3cc(C)[nH]n3)C2)cs1 (configuration not stated)	22.3%
c1cnnc(N2CCCC(NCc3ccncc3)C2)c1 (configuration not stated)	30.8%
Nc1nc2c(c(NCC(c3cccnc3)N3CCOCC3)n1)CCNC2 (configuration not stated)	23.1%
Cc1ncc(CNC2CC(=O)N(CCc3ccc(F)cc3)C2)n1C (configuration not stated)	14.5%
COc1ccc(Cl)cc1CCNC(=O)NCc1cnn(C)c1C	-9.35%
CC(C)n1nc(CN2CCCC2=O)c2c1CN(C(=O)c1ccc[nH]1)C2	7.67%
Fc1cc(CN2CCCC2Cn2cncn2)c2ncccc2c1 (configuration not stated)	11.8%
CCCc1ccc2oc(C(=O)N3CCC(O)CC3)c(C)c2c1	2.7%
CCN1CCN(S(=O)(=O)c2cc(Cl)c(Cl)cc2C)CC1	61.8%
N#CCSCCCN1CCCC(C(=O)N2CCCCCC2)C1 (configuration not stated)	35.5%
Cc1[nH]/c(=N\C(=O)c2csc(NC3CCCC3)n2)sc1C	83.8%
N#Cc1cc(C#N)c(SCC(=O)Nc2ccc(F)cc2)nc1N	35.1%

SMILES	INHIBITION
Cc1ccc(-c2cc(CN3CCOC(Cn4cncn4)C3)on2)cc1 (configuration not stated)	24.6%
CN(CCO)Cc1cc(Cl)ccc1OCC(O)CN1CCCCCC1 (configuration not stated)	-26.8%
CCc1nc(C2CCCN2CC(=O)Nc2nnc(C)s2)no1 (configuration not stated)	-11.9%
O=C(NCCNc1ncccn1)C1CC(=O)N(Cc2ccccn2)C1 (configuration not stated)	50.5%
CCN(CCNC(=O)c1ccccc1OCCOC)C1CC1	58.8%
Cn1cnc(S(=O)(=O)N2CCCCc3ccccc32)c1	-0.613%
CCN(CC)CC(=O)Nc1ccc(-n2ccc(C(N)=O)n2)cc1	50.2%
CC(=O)NCC1CN(c2ccc3c(Cl)ccnc3c2F)CCO1 (configuration not stated)	23.8%
COCCOCC(=O)N1C[C@@H]2CC[C@H]1CN(C1Cc3ccccc3C1)C2	-62.1%
O=C(c1nn(-c2ccccc2F)cc1O)N1CCCSCC1	-21.7%
N#Cc1cccc(N2CCCC(CO)(Cc3ccccc3F)C2)n1 (configuration not stated)	23.5%
CN(C)C(=O)COCC1CN(C2CCC2)Cc2ncn(C)c21 (configuration not stated)	-19.1%
Cc1nc(-c2ccc(Cl)s2)sc1C(=O)NC(C)(C)C(N)=O	-39.95%
O=C(NCc1cccnc1)C1=NOC2(CCCN(CCO)C2)C1 (configuration not stated)	60.1%
CN(Cc1ccc(Cl)s1)C(=O)Cn1nc(-c2ccc(F)cc2)oc1=O	66.1%
Clc1ccc(-n2cnnc2CCCN2CCOCC2)cc1	15.6%
O=C(c1ccco1)N1CCC(n2cc(-c3ccsc3)nn2)CC1	31.2%
O=C(Nc1cc(CSCCO)ccn1)c1ccc(Cl)o1	38.3%
CC(C)n1cc(C(=O)NC2CCS(=O)(=O)C2)c2ccccc2c1=O (configuration not stated)	11.1%
Cc1ccsc1-c1nccn1CCN1CCCOC1=O	20.8%
CCNC(=O)NC(=O)CNC(C)(C)c1ccc2c(c1)OCO2	-12.2%
CCN(Cc1ccc2c(c1)OCO2)C(=O)NC(C)Cn1ccnc1 (configuration not stated)	26.4%

SMILES	INHIBITION
COc1ccccc1CN(C)c1nccc(-c2cn(C)nc2C)n1	82.3%
COC(=O)c1sccc1S(=O)(=O)N1CCC(Oc2cccnn2)CC1	21.6%
CCc1nccn1C1CCCN(C(=O)c2ccc3nnc(C)n3c2)C1 (configuration not stated)	-6.44%
Cc1cnc(CNC(=O)CCCn2cnc3ccccc3c2=O)cn1	34.6%
Cc1cnn(CCNCc2ccc(OCc3ccccn3)cc2)c1	34.6%
Cn1cc(NC(=O)c2cc3c(s2)CCCC3)cn1	-179%
O=C(c1ccc(S(=O)(=O)NCc2ccncc2)cc1)N1CCNCC1	19.5%
c1cnnc(N2CCCC(NCc3cccc4c3OCO4)C2)c1 (configuration not stated)	53.7%
Cc1cc(C)cc(OCCN(C)C(=O)NC(C)c2nncn2C)c1 (configuration not stated)	21.5%
c1coc(CN2Cc3ccnn3CC(COCC3CC3)C2)c1 (configuration not stated)	-47%
CCc1c(C)nn(CCN2CC3(CCOC3)CCC2=O)c1C (configuration not stated)	44.3%
CCc1[nH]c2c(CNc3cc(C)nc(NC)n3)cc(C)cc2c1C	87.9%
Cc1ncccc1NC(=O)c1nc2c(n1C)CCN(C(=O)C1CC1)C2	66.6%
COC(=O)c1sccc1S(=O)(=O)N1CCc2c(ncnc2N(C)C)C1	58.1%
CC1CCCCN1C(=O)c1nc2c(n1C(C)C)CCN(C)C2 (configuration not stated)	58.5%
CN(Cc1ccncn1)c1nccc(CCC(F)(F)F)n1	59.3%
CCn1ccnc1CN1CCN(CCC(=O)NC2CCCCC2)CC1	-1.65%
CCOC1COC2(CCN(Cc3ccc4c(c3)OCO4)CC2)C1 (configuration not stated)	24.9%
CC(C)c1nc(C2CCCN(C(=O)CCn3cncn3)C2)no1 (configuration not stated)	31.2%
CNC(=O)C1CCCCN1C(=O)CCn1cnc2sccc2c1=O (configuration not stated)	52.6%
O=C(c1ccc(Cn2cnnn2)cc1)N1CCC(c2ccncc2)CC1	-23%
CCc1nc(CCNC(=O)C2CC2)sc1C	2.69%

SMILES	INHIBITION
CC[C@H](C)[C@@H](CO)NC(C)Cc1ccc(F)cc1 (some centres not stated)	8.24%
COc1ccccc1C1(O)CCCN(C(=O)c2ccnn2C(C)C)C1 (configuration not stated)	-24.4%
O=C(c1ccc(CN2CCCCC2)cc1)N1Cc2cnn(CCO)c2C1	30.3%
CNC(=O)c1ccnc(N2CCCC(COc3cccc(C)c3)C2)c1 (configuration not stated)	47.2%
CC(C)CN1CCC2(CC(C(=O)NCc3cccnc3)=NO2)C1 (configuration not stated)	-11.6%
Cc1nc(C2CCN(c3ccccc3)CC2)no1	32.8%
CC(C)c1nccn1C1CCCN(C(=O)c2cn3cccnc3n2)C1 (configuration not stated)	1.78%
COC(C)c1cccc(NCc2cccs2)c1 (configuration not stated)	50.1%
COCC1CN(C(=O)Nc2cc(Cl)ccc2F)CCO1 (configuration not stated)	8.13%
CC(C)(O)CCc1cccc(C(=O)N2Cc3cnn(CCO)c3C2)c1	14%
O=C(NCc1nnc2n1CCC2)NCC1(c2cccc(F)c2)CC1	-14.6%
CCCOc1ccc2c(c1)OCC(C(=O)NC(C)Cn1cccn1)=C2 (configuration not stated)	30.9%
O=C(c1ccc2nncn2c1)N1CCCC1c1noc(C2CC2)n1 (configuration not stated)	15.1%
CCOC(=O)[C@]12CCCN(Cc3nccs3)C[C@H]1CN(CC(C)C)C2	-13%
CC(=O)N[C@@H]1CN(C(=O)c2cccc(C)c2)C[C@H]1O	0.19%
N#Cc1c(N)nc2c(c1-c1cnc(N3CCCC3)nc1)COCC2	-10.7%
CCOC(=O)[C@]12CCCN(Cc3cccs3)C[C@H]1CN(CCOC)C2	33.5%
O=S(=O)(NCCc1ccccc1C(F)(F)F)N1CCOCC1	24.3%
O=S1(=O)NCC2(CCN(Cc3ccncc3)CC2)Oc2ncccc21	44.1%
Cc1nc(C)n(CCC(=O)NCC2CCCOC2)n1 (configuration not stated)	26.55%
Cc1cccc(N2CCC(N3CCC4(CN(C)C(=O)O4)C3)CC2)c1C (configuration not stated)	64.4%
Cc1cccc(C)c1OCC(C)Nc1nc(N)nc2c1CCNC2 (configuration not stated)	42.6%

SMILES	INHIBITION
O=C(CN1CCCC(O)C1)NC(=O)NCc1cccs1 (configuration not stated)	43.4%
CN(C)[C@@H]1CCN(C(=O)c2cccc(C#N)c2)[C@H]1Cc1cnn(C)c1	27.6%
O=C1[C@@H]2CN(c3ncnc4sccc34)C[C@]2(C(=O)O)CN1CC1CC1	29.2%
CN(C)C(=O)C1CCCN1CCCNC(=O)c1ccccc1Cl (configuration not stated)	42.5%
CCC(N)C(=O)N1CCC(OCc2ccc(Cl)c(Cl)c2)CC1 (configuration not stated)	47.7%
CN(C)C(=O)c1cnn2c1OCCC2	60.6%
Cc1cn2c(n1)CCC(NC(=O)c1cncnc1C)C2 (configuration not stated)	-0.219%
COCC1CN(C(=O)Nc2ccc(Cl)cc2Cl)CCO1 (configuration not stated)	6.85%
Cc1noc(CCNC(=O)NCc2ccc(N3CCCCC3)cc2)n1	-95.7%
COCCn1c(CN2CCCCO2)cnc1S(=O)(=O)CC1CCCCC1	-2.13%
COCCCC1(C(=O)O)CCCN(Cc2cc3c(cc2C)OCCO3)C1 (configuration not stated)	-31.4%
CN1C(=O)CCCC12CCCN(C(=O)c1cc(F)cc(F)c1)C2 (configuration not stated)	33.4%
COc1ccc(C(=O)C2CCCN(Cc3ccncc3)C2)cc1OC (configuration not stated)	63%
Cc1ccc(F)cc1C(=O)N1CCN(S(C)(=O)=O)[C@@H](C)C1	-2.23%
NC(=O)CN1CC(c2nc(C3CC3)no2)C1	19.8%
O=C([C@H]1CC[C@@H]2[C@@H](CCN2c2ncccn2)O1)N1CCCCO1	-13.2%
COc1ccccc1OCC(=O)NS(=O)(=O)c1cccnc1	29.8%
Cc1ccc(C(CNCc2cnn(C(C)C)c2)N2CCOCC2)s1 (configuration not stated)	-48.2%
CN(Cc1cnn(C)c1)c1nccc(-c2cc(C(=O)O)ccn2)n1	33%
